From the supplement of paper PMC10849652
The full data set covers some 7,900 targets. This sample favours those with a hit. About 0.6% of all pairs of compound and target were hits.

Key:
Assay in all cases: log2 fold change, soluble protein after heating vs DMSO (PISA); higher = thermal stabilisation; K562 cells, 10 uM, 30 min; active = over 0.2 and 3.5 SD of the protein, either way, in both replicates (recomputed)
saracatinib = compound: CN1CCN(CCOc2cc(OC3CCOCC3)c3c(Nc4c(Cl)ccc5c4OCO5)ncnc3c2)CC1 [saracatinib]
Outline: (§1)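 K562 cells at 2×10^6 cells/mL were given 10 μM compound for 30 min. Aliquots then went through 3 min of heating across 48°C-58°C, were pooled, and were extracted in PBS with 0.5% NP-40 at 4°C, and the supernatant after 21,000xg for 90 min was quantified by TMTpro 16plex LC-MS/MS with channel sums equalised. Thermal stability relative to control samples, from duplicates, is given as log2 fold change.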

sotrastaurin = compound: CN1CCN(c2nc(C3=C(c4c[nH]c5ccccc45)C(=O)NC3=O)c3ccccc3n2)CC1 [sotrastaurin]
Outline: as §1

alvocidib = compound: CN1CC[C@H](c2c(O)cc(O)c3c(=O)cc(-c4ccccc4Cl)oc23)[C@H](O)C1 [alvocidib]
Outline: as §1

Tubastatin A = compound: CN1CCc2c(c3ccccc3n2Cc2ccc(C(=O)NO)cc2)C1 [Tubastatin A]
Outline: as §1

[1] = compound: CNC(=O)C1=CC=CC=C1NC2=NC(=NC=C2Cl)NC3=C(C=C(C=C3)N4CCOCC4)OC
Outline: as §1

defactinib = compound: CNC(=O)c1ccc(Nc2ncc(C(F)(F)F)c(NCc3nccnc3N(C)S(C)(=O)=O)n2)cc1 [defactinib]
Outline: as §1

rucaparib = compound: CNCc1ccc(-c2[nH]c3cc(F)cc4c3c2CCNC4=O)cc1 [rucaparib]
Outline: as §1

[2] = compound: CNc1nc(-c2ccc3c(N)n[nH]c3c2)cc(N2C[C@@H](C(=O)NC3CCCCC3)CC[C@H]2C)n1
Outline: as §1

encorafenib = compound: COC(=O)N[C@@H](C)CNc1nccc(-c2cn(C(C)C)nc2-c2cc(Cl)cc(NS(C)(=O)=O)c2F)n1 [encorafenib]
Outline: as §1

[3] = compound: COC(=O)[C@H](CCSC)NC(=O)C1=C(C=C(C=C1)NC[C@H](CS)N)C2=CC=CC=C2
Outline: as §1

[4] = compound: COC1=CC=C(C=C1)CN2C=CC3=C2C=C(C=C3)C(=O)NO
Outline: as §1

filanesib = compound: CON(C)C(=O)N1N=C(c2cc(F)ccc2F)S[C@@]1(CCCN)c1ccccc1 [filanesib]
Outline: as §1

zotarolimus = compound: CO[C@H]1C[C@@H]2CC[C@@H](C)[C@@](O)(O2)C(=O)C(=O)N2CCCC[C@H]2C(=O)O[C@H]([C@H](C)C[C@@H]2CC[C@H](n3cnnn3)[C@H](OC)C2)CC(=O)[C@H](C)/C=C(\C)[C@@H](O)[C@@H](OC)C(=O)[C@H](C)C[C@H](C)/C=C/C=C/C=C/1C [zotarolimus]
Outline: as §1

idasanutlin = compound: COc1cc(C(=O)O)ccc1NC(=O)[C@@H]1N[C@@H](CC(C)(C)C)[C@](C#N)(c2ccc(Cl)cc2F)[C@H]1c1cccc(Cl)c1F [idasanutlin]
Outline: as §1

alisertib = compound: COc1cc(Nc2ncc3c(n2)-c2ccc(Cl)cc2C(c2c(F)cccc2OC)=NC3)ccc1C(=O)O [alisertib]
Outline: as §1

[5] = compound: COc1cc2nc(-c3cc(F)ccc3O)nc(N[C@@H]3CNC[C@H]3C(C)(C)O)c2cc1OC
Outline: as §1

gefitinib = compound: COc1cc2ncnc(Nc3ccc(F)c(Cl)c3)c2cc1OCCCN1CCOCC1 [gefitinib]
Outline: as §1

[6] = compound: COc1cccc2cc(-c3nc([C@H]4CC[C@H](C(=O)O)CC4)n4ncnc(N)c34)[nH]c12
Outline: as §1

lapatinib = compound: CS(=O)(=O)CCNCc1ccc(-c2ccc3ncnc(Nc4ccc(OCc5cccc(F)c5)c(Cl)c4)c3c2)o1 [lapatinib]
Outline: as §1

pictilisib = compound: CS(=O)(=O)N1CCN(Cc2cc3nc(-c4cccc5[nH]ncc45)nc(N4CCOCC4)c3s2)CC1 [pictilisib]
Outline: as §1

Measured: log2 fold change

RGS10 (UniProt O43665)
Sequence of UniProt O43665 (O43665 whole entry, looked up): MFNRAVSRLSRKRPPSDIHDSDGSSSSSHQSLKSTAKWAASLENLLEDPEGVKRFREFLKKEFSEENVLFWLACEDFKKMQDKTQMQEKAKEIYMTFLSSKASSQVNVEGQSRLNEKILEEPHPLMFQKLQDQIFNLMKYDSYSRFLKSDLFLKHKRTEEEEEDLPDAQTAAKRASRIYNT
inactive: saracatinib 0.033 | sotrastaurin -0.023 | alvocidib -0.042 | Tubastatin A 0.049 | [1] 0.014 | defactinib -0.11 | rucaparib 0.038 | [2] 0 | encorafenib -0.001 | [3] -0.002 | [4] -0.023 | filanesib -0.081 | zotarolimus 0.115 | idasanutlin 0.086 | alisertib -0.053 | [5] 0.003 | gefitinib 0.056 | [6] -0.014 | lapatinib 0.029 | pictilisib -0.028

RCC1 isoform 2 (UniProt P18754)
Sequence of UniProt P18754 (P18754 whole entry, looked up): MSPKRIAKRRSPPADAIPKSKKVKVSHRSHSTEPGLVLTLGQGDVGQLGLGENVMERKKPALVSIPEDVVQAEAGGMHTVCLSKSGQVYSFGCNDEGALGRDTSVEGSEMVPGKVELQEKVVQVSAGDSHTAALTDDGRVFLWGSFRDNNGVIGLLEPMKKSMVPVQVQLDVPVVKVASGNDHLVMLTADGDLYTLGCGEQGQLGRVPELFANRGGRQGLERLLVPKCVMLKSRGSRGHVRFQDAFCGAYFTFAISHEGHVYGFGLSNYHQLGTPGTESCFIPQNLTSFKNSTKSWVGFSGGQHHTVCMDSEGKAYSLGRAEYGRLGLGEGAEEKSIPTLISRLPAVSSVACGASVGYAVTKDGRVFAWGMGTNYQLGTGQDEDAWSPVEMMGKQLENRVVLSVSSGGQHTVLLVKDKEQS
inactive: saracatinib -0.076 | sotrastaurin -0.049 | alvocidib -0.234 | Tubastatin A 0.164 | [1] -0.083 | defactinib -0.224 | rucaparib -0.008 | [2] 0.146 | encorafenib 0.045 | [3] -0.07 | [4] 0.106 | filanesib -0.058 | zotarolimus 0.083 | idasanutlin 0 | alisertib 0.022 | [5] -0.038 | gefitinib 0.087 | [6] 0.021 | lapatinib 0 | pictilisib -0.005

REL (UniProt Q04864)
Sequence of UniProt Q04864 (Q04864 whole entry, looked up): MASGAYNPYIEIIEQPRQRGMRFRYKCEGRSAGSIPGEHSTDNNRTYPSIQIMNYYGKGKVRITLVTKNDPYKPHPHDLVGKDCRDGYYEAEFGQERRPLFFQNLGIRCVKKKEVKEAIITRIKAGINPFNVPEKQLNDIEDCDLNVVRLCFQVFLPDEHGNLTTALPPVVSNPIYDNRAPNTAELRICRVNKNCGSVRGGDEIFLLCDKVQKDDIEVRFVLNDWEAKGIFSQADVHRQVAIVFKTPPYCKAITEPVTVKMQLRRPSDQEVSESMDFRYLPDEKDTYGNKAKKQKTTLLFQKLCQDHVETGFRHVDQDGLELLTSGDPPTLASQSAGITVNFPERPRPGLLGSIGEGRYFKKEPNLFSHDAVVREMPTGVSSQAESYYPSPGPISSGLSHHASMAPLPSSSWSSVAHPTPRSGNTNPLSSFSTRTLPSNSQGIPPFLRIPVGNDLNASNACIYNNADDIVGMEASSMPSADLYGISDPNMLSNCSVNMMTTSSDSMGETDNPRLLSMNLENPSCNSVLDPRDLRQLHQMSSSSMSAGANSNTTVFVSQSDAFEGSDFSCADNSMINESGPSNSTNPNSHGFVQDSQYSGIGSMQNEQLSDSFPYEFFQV
inactive: saracatinib -0.028 | sotrastaurin -0.049 | alvocidib -0.059 | Tubastatin A 0.008 | [1] 0.052 | defactinib -0.12 | rucaparib 0.089 | [2] -0.013 | encorafenib -0.046 | [3] -0.016 | [4] -0.006 | filanesib 0.051 | zotarolimus 0.004 | idasanutlin 0.033 | alisertib 0.068 | [5] 0.062 | gefitinib 0.148 | [6] -0.086 | lapatinib -0.031 | pictilisib -0.243

RPS12 (UniProt P25398)
inactive: saracatinib -0.014 | sotrastaurin -0.023 | alvocidib 0.123 | Tubastatin A 0.017 | [1] 0.049 | defactinib 0.092 | rucaparib 0.12 | [2] -0.008 | encorafenib 0.02 | [3] 0.015 | [4] -0.009 | filanesib 0.018 | zotarolimus -0.026 | idasanutlin 0.048 | alisertib -0.17 | [5] -0.057 | gefitinib -0.02 | [6] -0.159 | lapatinib 0.062 | pictilisib -0.033

RTF2 (UniProt Q9BY42)
Sequence of UniProt Q9BY42 (Q9BY42 whole entry, looked up): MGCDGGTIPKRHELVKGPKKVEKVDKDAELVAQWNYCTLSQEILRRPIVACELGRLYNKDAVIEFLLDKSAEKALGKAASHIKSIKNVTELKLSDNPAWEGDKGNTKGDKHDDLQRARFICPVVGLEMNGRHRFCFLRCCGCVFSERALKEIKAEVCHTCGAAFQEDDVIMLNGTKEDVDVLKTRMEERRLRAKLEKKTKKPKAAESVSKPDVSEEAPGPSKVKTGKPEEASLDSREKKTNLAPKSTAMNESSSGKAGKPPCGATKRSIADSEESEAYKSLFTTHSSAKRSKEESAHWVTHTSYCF
inactive: saracatinib -0.021 | sotrastaurin -0.007 | alvocidib -0.01 | Tubastatin A 0.099 | [1] 0.083 | defactinib -0.151 | rucaparib 0.027 | [2] -0.142 | encorafenib 0.058 | [3] -0.045 | [4] -0.021 | filanesib 0.09 | zotarolimus 0.03 | idasanutlin 0.066 | alisertib 0.024 | [5] 0.036 | gefitinib 0.049 | [6] 0 | lapatinib 0.026 | pictilisib -0.027

RPS25 (UniProt P62851)
inactive: saracatinib -0.052 | sotrastaurin 0.007 | alvocidib 0.178 | Tubastatin A 0.094 | [1] 0.095 | defactinib 0.184 | rucaparib 0.124 | [2] 0.076 | encorafenib 0.01 | [3] 0.024 | [4] 0.006 | filanesib 0.145 | zotarolimus -0.015 | idasanutlin 0.061 | alisertib -0.143 | [5] -0.038 | gefitinib -0.022 | [6] -0.198 | lapatinib 0.038 | pictilisib -0.08

SCAF8 isoform 2 (UniProt Q9UPN6)
Sequence of UniProt Q9UPN6 (Q9UPN6 whole entry, looked up): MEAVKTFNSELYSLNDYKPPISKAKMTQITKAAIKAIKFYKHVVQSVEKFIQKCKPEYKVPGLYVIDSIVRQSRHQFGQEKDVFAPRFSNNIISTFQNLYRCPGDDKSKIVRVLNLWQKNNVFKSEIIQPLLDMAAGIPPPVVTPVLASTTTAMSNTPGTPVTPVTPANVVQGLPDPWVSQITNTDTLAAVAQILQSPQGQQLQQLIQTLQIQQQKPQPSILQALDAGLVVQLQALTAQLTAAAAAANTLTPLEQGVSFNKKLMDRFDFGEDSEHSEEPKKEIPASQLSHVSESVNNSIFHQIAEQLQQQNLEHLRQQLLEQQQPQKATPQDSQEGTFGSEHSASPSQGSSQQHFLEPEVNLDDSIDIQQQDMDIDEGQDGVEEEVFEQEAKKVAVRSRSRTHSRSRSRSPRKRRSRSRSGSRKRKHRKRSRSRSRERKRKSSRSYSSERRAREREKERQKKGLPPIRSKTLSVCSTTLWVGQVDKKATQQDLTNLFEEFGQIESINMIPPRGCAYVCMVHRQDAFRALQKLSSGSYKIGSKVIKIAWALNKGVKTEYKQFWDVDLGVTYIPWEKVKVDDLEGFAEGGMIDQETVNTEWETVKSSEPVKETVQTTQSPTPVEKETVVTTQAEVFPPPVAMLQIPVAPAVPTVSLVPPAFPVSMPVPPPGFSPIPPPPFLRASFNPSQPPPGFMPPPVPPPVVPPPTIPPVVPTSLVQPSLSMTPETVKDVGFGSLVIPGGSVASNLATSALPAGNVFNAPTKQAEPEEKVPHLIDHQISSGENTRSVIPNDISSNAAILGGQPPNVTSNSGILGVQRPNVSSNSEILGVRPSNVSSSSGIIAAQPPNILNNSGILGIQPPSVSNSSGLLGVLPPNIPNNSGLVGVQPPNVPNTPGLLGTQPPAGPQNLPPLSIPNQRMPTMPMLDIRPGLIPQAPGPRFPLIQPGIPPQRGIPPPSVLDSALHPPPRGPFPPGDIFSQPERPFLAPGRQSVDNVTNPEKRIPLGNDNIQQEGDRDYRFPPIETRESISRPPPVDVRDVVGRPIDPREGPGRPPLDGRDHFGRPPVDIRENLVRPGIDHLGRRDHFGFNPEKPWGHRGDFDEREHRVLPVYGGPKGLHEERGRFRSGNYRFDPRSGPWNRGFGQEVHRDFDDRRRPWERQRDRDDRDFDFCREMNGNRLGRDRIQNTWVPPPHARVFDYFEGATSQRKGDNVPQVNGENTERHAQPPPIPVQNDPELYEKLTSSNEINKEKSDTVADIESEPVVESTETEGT
inactive: saracatinib -0.078 | sotrastaurin -0.09 | alvocidib -0.167 | Tubastatin A 0.006 | [1] -0.085 | defactinib -0.083 | rucaparib 0.004 | [2] 0.016 | encorafenib 0.018 | [3] -0.06 | [4] 0.026 | filanesib 0.002 | zotarolimus 0.022 | idasanutlin -0.003 | alisertib -0.027 | [5] 0.048 | gefitinib 0.058 | [6] 0.015 | lapatinib -0.007 | pictilisib -0.055

SIK3 (UniProt H0Y4E8)
inactive: saracatinib 0.027 | sotrastaurin 0.157 | alvocidib -0.007 | Tubastatin A 0.064 | [1] -0.009 | defactinib -0.072 | rucaparib 0.023 | [2] -0.114 | encorafenib 0.056 | [3] 0.01 | [4] -0.015 | filanesib 0.085 | zotarolimus -0.073 | idasanutlin -0.065 | alisertib -0.018 | [5] 0.077 | gefitinib -0.026 | [6] 0.466 | lapatinib 0.036 | pictilisib -0.007

RDH10 (UniProt Q8IZV5)
Sequence of UniProt Q8IZV5 (Q8IZV5 whole entry, looked up): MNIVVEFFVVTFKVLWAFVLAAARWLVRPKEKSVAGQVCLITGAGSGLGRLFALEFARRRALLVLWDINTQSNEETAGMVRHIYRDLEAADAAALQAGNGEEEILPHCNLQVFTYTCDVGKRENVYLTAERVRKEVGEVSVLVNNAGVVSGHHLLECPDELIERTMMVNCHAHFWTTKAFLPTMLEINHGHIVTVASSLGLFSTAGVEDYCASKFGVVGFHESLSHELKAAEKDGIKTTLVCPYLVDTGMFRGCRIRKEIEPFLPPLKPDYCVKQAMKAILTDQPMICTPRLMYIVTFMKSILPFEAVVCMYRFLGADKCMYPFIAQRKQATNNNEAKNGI
inactive: saracatinib 0.005 | sotrastaurin 0.016 | alvocidib -0.043 | Tubastatin A 0.04 | [1] 0.068 | defactinib -0.002 | rucaparib -0.034 | [2] 0.072 | encorafenib -0.011 | [3] -0.063 | [4] -0.007 | filanesib -0.023 | zotarolimus -0.03 | idasanutlin -0.14 | alisertib 0.013 | [5] 0.031 | gefitinib 0.083 | [6] 0.036 | lapatinib 0.037 | pictilisib 0.009

SKP1 (UniProt P63208)
Sequence of UniProt P63208 (P63208 whole entry, looked up): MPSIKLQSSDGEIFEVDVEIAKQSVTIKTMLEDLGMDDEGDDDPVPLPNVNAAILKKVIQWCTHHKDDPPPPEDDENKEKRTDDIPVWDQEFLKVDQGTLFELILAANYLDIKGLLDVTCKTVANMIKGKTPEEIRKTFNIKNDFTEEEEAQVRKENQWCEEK
inactive: saracatinib 0.157 | sotrastaurin -0.023 | alvocidib -0.032 | Tubastatin A 0.002 | [1] 0.165 | defactinib 0.066 | rucaparib -0.051 | [2] 0.028 | encorafenib -0.005 | [3] 0.072 | [4] 0.209 | filanesib -0.095 | zotarolimus 0.09 | idasanutlin 0.027 | alisertib -0.005 | [5] -0.099 | gefitinib 0.001 | [6] -0.008 | lapatinib 0.01 | pictilisib -0.121

SEC31A (UniProt O94979)
inactive: saracatinib -0.086 | sotrastaurin -0.084 | alvocidib -0.006 | Tubastatin A 0.019 | [1] 0.043 | defactinib -0.036 | rucaparib 0.002 | [2] -0.015 | encorafenib 0.062 | [3] -0.03 | [4] 0.01 | filanesib 0.063 | zotarolimus 0.029 | idasanutlin -0.039 | alisertib 0.006 | [5] 0.211 | gefitinib 0.008 | [6] -0.01 | lapatinib -0.036 | pictilisib -0.002

RPS5 (UniProt P46782)
inactive: saracatinib -0.038 | sotrastaurin 0.018 | alvocidib 0.167 | Tubastatin A 0.084 | [1] 0.065 | defactinib 0.121 | rucaparib 0.096 | [2] 0.103 | encorafenib 0.054 | [3] -0.026 | [4] 0.004 | filanesib 0.089 | zotarolimus 0.011 | idasanutlin 0.094 | alisertib -0.11 | [5] -0.056 | gefitinib -0.052 | [6] -0.126 | lapatinib 0.081 | pictilisib -0.099

SERINC3 (UniProt Q13530)
Sequence of UniProt Q13530 (Q13530 whole entry, looked up): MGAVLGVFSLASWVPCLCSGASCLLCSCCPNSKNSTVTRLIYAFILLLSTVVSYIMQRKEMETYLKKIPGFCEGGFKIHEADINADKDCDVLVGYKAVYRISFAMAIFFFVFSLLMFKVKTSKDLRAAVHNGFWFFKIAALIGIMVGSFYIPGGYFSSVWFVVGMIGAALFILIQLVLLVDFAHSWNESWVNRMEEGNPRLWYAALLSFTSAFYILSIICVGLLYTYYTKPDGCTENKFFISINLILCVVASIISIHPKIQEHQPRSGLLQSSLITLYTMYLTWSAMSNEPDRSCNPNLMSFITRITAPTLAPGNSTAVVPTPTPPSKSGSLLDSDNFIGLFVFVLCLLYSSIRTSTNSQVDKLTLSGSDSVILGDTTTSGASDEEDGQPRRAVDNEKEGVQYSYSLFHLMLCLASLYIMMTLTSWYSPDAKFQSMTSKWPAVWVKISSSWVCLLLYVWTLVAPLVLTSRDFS
inactive: saracatinib 0.002 | sotrastaurin 0.119 | alvocidib 0.134 | Tubastatin A -0.06 | [1] -0.043 | defactinib -0.016 | rucaparib 0.006 | [2] -0.216 | encorafenib -0.017 | [3] -0.065 | [4] -0.015 | filanesib -0.222 | zotarolimus -0.062 | idasanutlin 0.136 | alisertib 0 | [5] -0.17 | gefitinib -0.069 | [6] 0.042 | lapatinib -0.181 | pictilisib 0.181

RPRD1B (UniProt Q9NQG5)
Sequence of UniProt Q9NQG5 (Q9NQG5 whole entry, looked up): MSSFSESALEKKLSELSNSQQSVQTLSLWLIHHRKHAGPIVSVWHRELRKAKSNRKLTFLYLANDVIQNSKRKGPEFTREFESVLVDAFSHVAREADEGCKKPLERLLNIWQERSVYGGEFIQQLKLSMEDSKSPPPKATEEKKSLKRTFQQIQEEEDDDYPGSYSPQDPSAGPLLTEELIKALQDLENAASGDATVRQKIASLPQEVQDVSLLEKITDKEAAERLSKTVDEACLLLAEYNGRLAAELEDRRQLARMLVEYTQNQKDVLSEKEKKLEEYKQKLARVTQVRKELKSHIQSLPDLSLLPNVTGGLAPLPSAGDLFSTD
inactive: saracatinib -0.014 | sotrastaurin -0.126 | alvocidib -0.082 | Tubastatin A -0.039 | [1] 0.055 | defactinib -0.09 | rucaparib -0.116 | [2] -0.011 | encorafenib 0.04 | [3] -0.004 | [4] 0.014 | filanesib 0.022 | zotarolimus -0.018 | idasanutlin -0.031 | alisertib -0.011 | [5] 0.106 | gefitinib 0.037 | [6] 0.061 | lapatinib -0.004 | pictilisib 0.019

RDH13 (UniProt Q8NBN7)
Sequence of UniProt Q8NBN7 (Q8NBN7 whole entry, looked up): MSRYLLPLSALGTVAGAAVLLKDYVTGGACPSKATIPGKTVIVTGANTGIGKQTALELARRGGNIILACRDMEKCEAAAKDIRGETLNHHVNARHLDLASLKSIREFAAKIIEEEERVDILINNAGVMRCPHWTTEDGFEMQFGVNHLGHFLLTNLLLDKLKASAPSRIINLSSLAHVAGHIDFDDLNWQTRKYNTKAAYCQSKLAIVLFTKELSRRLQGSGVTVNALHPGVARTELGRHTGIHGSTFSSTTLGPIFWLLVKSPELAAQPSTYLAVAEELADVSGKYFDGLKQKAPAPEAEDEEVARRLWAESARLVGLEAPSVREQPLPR
inactive: saracatinib -0.084 | sotrastaurin 0.027 | alvocidib -0.097 | Tubastatin A -0.063 | [1] -0.062 | defactinib -0.043 | rucaparib 0.029 | [2] 0.016 | encorafenib 0.014 | [3] -0.016 | [4] 0.056 | filanesib -0.135 | zotarolimus 0.072 | idasanutlin -0.019 | alisertib -0.005 | [5] -0.064 | gefitinib 0.018 | [6] 0.084 | lapatinib 0 | pictilisib 0.042
